# Screening results as filed in PubChem BioAssay.
# D2 ag-1 = agonists of human D2 dopamine receptor (beta-arrestin) | DiscoveRx PathHunter D2 beta-arrestin, luminescence, 90 min; 100% = 57 uM dopamine signal | activation, % (concentration not given with the values) | P14416 | 0.084% of 360,000 active; in the data active = activation above about 40%
# Target sequence (P14416 whole entry, looked up): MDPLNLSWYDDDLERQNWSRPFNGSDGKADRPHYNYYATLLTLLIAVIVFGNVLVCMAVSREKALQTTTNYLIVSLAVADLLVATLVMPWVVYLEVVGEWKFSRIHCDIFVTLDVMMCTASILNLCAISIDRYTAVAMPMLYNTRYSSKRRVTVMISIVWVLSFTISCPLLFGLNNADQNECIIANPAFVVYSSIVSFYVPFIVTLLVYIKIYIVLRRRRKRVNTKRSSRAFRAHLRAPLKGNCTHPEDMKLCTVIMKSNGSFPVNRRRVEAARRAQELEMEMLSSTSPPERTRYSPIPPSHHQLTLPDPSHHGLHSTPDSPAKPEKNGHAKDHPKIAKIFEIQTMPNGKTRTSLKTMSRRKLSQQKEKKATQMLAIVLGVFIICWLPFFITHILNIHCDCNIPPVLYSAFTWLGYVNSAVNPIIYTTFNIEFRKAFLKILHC
#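 DiscoveRx PathHunter D2 beta-arrestin cells (2,100/well) attached overnight, then compound-stimulated 90 min at 37 C in HBSS/10 mM HEPES/0.1% Tween-20 buffer; beta-galactosidase complementation read by luminescence after 1 h at ambient temperature. Dopamine 57 uM final (EC100) as control.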
# D2 PAM-1 = D2 dopamine receptor (human) potentiation; HEK293 T-REx D2, calcium flux, EC20 dopamine potentiation; potentiation, % at 10 µM; 0.34% of 340,000 active; AID 485347;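 active = potentiation over 3 SD above the plate norm, cut at about 30% in these data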
#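 Potentiation of an EC20 dopamine calcium response measured kinetically over 180 s, after a preceding 180 s compound-only read flagging agonists. Cells: inducible Hek293 Trex D2 line, 4000/well, cultured overnight at 30 C before dye loading.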
# D2 PAM-2 = human D2 receptor positive allosteric modulation; 0.23% of 360,000 active; potentiation, % (test concentration not listed); DiscoveRx D2 beta-arrestin cells, luminescence, 90 min; 100% = 57 uM dopamine signal; P14416; AID 624464; in the data active = potentiation above about 50%
#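 D2 cells co-treated with compound plus 50 nM dopamine (EC20) for 90 min at 37 deg C to detect potentiation. Beta-arrestin recruitment was read as enzyme-fragment luminescence after 1 h at ambient temperature. Full response was set by 57 uM dopamine.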
# D2 ag-2 = activates the human D2 dopamine receptor; activation, % at 2 µM; 0.53% of 340,000 active; AID 485358; HEK293 T-REx D2 cells, calcium flux agonist mode; P14416;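 active = activation over 3 SD above normal in the single-dose calcium agonist read, cut at about 30% in these data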
#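 HEK293 Trex D2 cells, tetracycline-induced, o/n 30 C 5% CO2; no-wash Ca dye, RT 30–90 min; 10-cycle baseline, 23 nl cpd added, kinetic Ca read 180 s; agonist hits = positive Ca response.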
# D2 antagonist = D2 dopamine receptor (human) antagonism. inhibition, % at 10 µM. 2% of 340,000 active. HEK293 TREx D2 cells, calcium flux, dopamine EC80. P14416; in the data active = inhibition above about 30%; inactive = below that, where a call was filed
#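 Inhibition of EC80 dopamine-driven calcium flux, recorded kinetically, defines activity here; cells are a tetracycline-induced HEK293 T-REx line expressing force-coupled D2.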
# A number is an active result; 0 = inactive; ? = inconclusive; - = no result given. Only some compounds are listed: those with a hit (about 2.4% of all), similar ones and a draw of the others.
SMILES,D2 ag-1,D2 PAM-1,D2 PAM-2,D2 ag-2,D2 antagonist
O=C(CC(NC(=O)c1ccccc1Cl)c1ccccc1)Nc1ccc2c(c1)OCO2 (stereo unspecified),0,-,0,-,-
CCOc1cccc2sc(Nc3nc4ccc(NC(C)=O)cc4s3)nc12,0,0,0,0,31
O=C(O)CC(NC(=O)C12CC3CC(CC(C3)C1)C2)c1cc([N+](=O)[O-])ccc1Cl (stereo unspecified),0,0,0,0,72.3
CCC(C(=O)NCc1ccccc1)n1ncn2c(cc3occc32)c1=O (stereo unspecified),-,0,-,0,-
O=C(NCCc1ccccc1)c1ccc(CS(=O)(=O)c2ccc(Cl)cc2)o1,0,0,0,0,31
CCCSc1nnc2n(C)c(=O)c3c4c(sc3n12)CCC4,0,0,0,0,40.1
COC(=O)CS(=O)(=O)c1ccsc1C(=O)Nc1ccc(F)cc1,0,0,0,0,38
c1ccc(-c2noc(CSc3nc4ccccc4o3)n2)cc1,0,0,0,0,0
COc1cc(/C=C/c2nc(C#N)c(NCCc3ccccc3)o2)cc(OC)c1OC,-,0,-,0,-
O=[N+]([O-])c1ccccc1-c1ccc(CN2CCN(c3ccccc3)CC2)o1,?,0,0,0,52
Cc1ccc(NC(=O)C2CCN(S(=O)(=O)c3ccc4c(c3)NC(=O)C(C)S4)CC2)cc1C (stereo unspecified),0,0,0,0,58
O=C(CN1C(=O)CCC1=O)NCC12CC3CC(CC(C3)C1)C2,0,38.5,0,0,0
CCOc1ccc(C(=O)Nc2ccc3c(c2)OCCO3)cc1OC,0,0,0,0,0
CNc1ccccc1C(=O)OCC(=O)N1CCc2ccccc2C1,0,-,0,-,-
COc1ccc(NC(=O)Cn2c(CCC(=O)O)ccc2-c2ccccc2)cc1Cl,-,0,-,0,-
COc1ccc(C(C)=O)cc1COC(=O)C1CC(=O)N(Cc2ccccc2)C1 (stereo unspecified),0,0,53.8,0,0
CN(C)c1ccc(CNC(=O)c2sc3ncccc3c2-n2cccc2)cc1,-,0,-,0,-
CS(=O)(=O)c1cc(N2CCOCC2)ccc1CNC[C@H]1O[C@@H](n2cnc3c(=O)[nH]c(N)nc32)[C@H](O)[C@@H]1O,0,-,0,-,-
CC(=O)Nc1ccc(NC(=O)CSCCc2ccccn2)cc1,0,34,0,0,0
COc1ccc(C(=O)Nc2cccc(NC(=O)c3ccc(OC)c(OC)c3)n2)cc1OC,0,0,85.3,0,0
Cc1ccn2c(Nc3c(C)cccc3C)c(-c3ccc(Cl)s3)nc2c1,-,0,-,0,-
CCOc1ccc(C2/C(=C(/O)c3ccc(Cl)cc3)C(=O)C(=O)N2CCCN(C)C)cc1OC (stereo unspecified),-,0,-,0,45
Cn1c(C(=O)Nc2ccc3c(c2)OCO3)cc2c(=O)n(C)c3ccccc3c21,0,31.4,0,0,0
CCOC(=O)c1c(C)oc2c1c1c(c3ccccc32)OCN(Cc2cccnc2)C1,?,0,113.5,0,0
Cc1ccc(C)c(NC(=O)C(Cc2ccccc2)n2cccc2)c1 (stereo unspecified),-,0,-,0,-
SMILES,D2 ag-1,D2 PAM-1,D2 PAM-2,D2 ag-2,D2 antagonist
COc1ccc(-c2[nH]ncc2CN2CCC(C(=O)c3ccc(F)cc3)CC2)cc1,0,0,0,0,83
Cc1ccc(-n2ncc3c(=O)n(CC(=O)NCc4ccco4)cnc32)cc1,0,31.2,0,0,0
C=CCc1cccc(/C=N/NC(=O)CCCNc2ccc(C)cc2)c1O,0,0,0,0,0
CSc1nc2ccccc2c(=O)n1C1CCCCC1,0,0,0,0,0
Cc1ccccc1C(=O)Nc1cccc(OCc2cc(=O)n3c4c(sc3n2)CCCC4)c1,-,0,-,0,-
CC(Cc1ccco1)NC(=O)c1ccc(C(F)(F)F)cc1 (stereo unspecified),0,0,0,0,32
CCc1c(C)sc2nc(C(C)C)nc(SCC(=O)N3CCc4ccccc4C3)c12,0,0,0,0,44
COc1cccc(-n2cnnn2)c1,0,0,0,0,37.5
CCOc1ccc2ccccc2c1/C=N\NC(=O)OC,0,0,0,0,0
CC1(C)CC(=O)C=C(c2n[nH]nc2-c2ccc(F)c(F)c2)C1,0,-,0,-,-
CCc1nnc(NC(=O)COc2ccc(N(C)S(=O)(=O)c3ccc(C)cc3)cc2)s1,0,0,0,0,40
CCc1ccc(C2CC(c3ccccc3)Nc3nc(N)nn32)cc1 (stereo unspecified),0,0,0,0,0
Cn1c(NCCO)nc2c(c1=O)C1(CCCCC1)Cc1ccccc1-2,0,0,0,0,68
COCc1ccc(CN2CCC(C(=O)Nc3cccc(-c4cccc(Cl)c4)c3)CC2)o1,0,0,0,0,33.5
CC1(C)CC(=O)C2=C(C1)N1C(=C(C#N)C2c2ccccc2Cl)N=C(N)c2ccccc21 (stereo unspecified),0,0,0,0,35.8
CC1(OC(=O)C2CCCC2)C(=O)C=C2C=C(c3ccsc3)N(C3CCCC3)C=C2C1=O (stereo unspecified),0,0,0,0,37
CC(=O)Nc1ccccc1/C=C/c1ccc2c(C)ccc(O)c2n1,0,0,0,0,33
O=C(CCSCc1ccc(Cl)cc1)N1CCN(c2ccccc2F)CC1,-,0,-,0,-
CCOc1cc(CNC(=O)c2ccc(Cn3c(=O)c4cccn4c4cccnc43)cc2)ccc1OC,-,0,-,0,-
CCN(CC)CCNC(=O)C(=O)NCC1OCCN1S(=O)(=O)c1ccc([N+](=O)[O-])cc1 (stereo unspecified),0,0,50,0,0
COc1ccc(COCC(O)CN2CCCCC2)cc1OC (stereo unspecified),0,0,0,0,0
Cc1ccc(-c2nnc(N3CCN(C(=O)CSc4ncn[nH]4)CC3)c3ccccc23)cc1,0,-,0,0,47
O=C(NCc1nc2ccccc2[nH]1)c1c(F)cccc1F,-,0,-,0,-
Cc1cccc(N2CCN(CCCNC(=O)C3CCCN(c4ncnc5c4nc4n5CCCCC4)C3)CC2C)c1 (stereo unspecified),0,0,0,0,56
c1cncc(CSc2ccc(-c3cccnc3)nn2)c1,0,0,0,0,0
SMILES,D2 ag-1,D2 PAM-1,D2 PAM-2,D2 ag-2,D2 antagonist
Cc1cc2oc(=O)c(CC(=O)O)c(C)c2c2occ(-c3ccc(F)cc3)c12,-,0,-,0,-
O=C(O)C1C2OC3C(OC(=O)C31)C2Br (stereo unspecified),0,-,0,-,-
O=C1S/C(=C/c2ccc(N3CCOCC3)o2)C(=O)N1Cc1ccc(F)cc1,0,0,0,0,0
CCc1ccc(OCc2cc(=O)n3c4c(sc3n2)CCCC4)cc1,-,0,-,-,-
Cc1cc(C)c2c(=O)cc(C(=O)Nc3ccc(S(=O)(=O)N(C)Cc4ccccc4)cc3)oc2c1,-,0,-,0,-
N/C(Cn1cncn1)=N\OC(=O)c1ccc(Cl)cc1Cl,0,0,0,0,0
O=C(O)c1cccc(N/N=C/c2sc(N3CCOCC3)nc2-c2ccccc2)c1,0,0,112,0,0
